Measured values as given in PubChem BioAssay AID652142 (Molecular Libraries Program, Specialized Chemistry Center, …, 2013).
Screen size: about 2,400 compounds; fewer than 10 were called active. The list is a sample of the results. Values without a mark were called inactive. No rule for the calls is given here.

target: Rac GTPase-activating protein 1 (Homo sapiens) (UniProt Q9H0H5); test: inhibition of MgcRacGAP-stimulated Rac1 GTP hydrolysis – biochemical, inorganic phosphate detection, orthogonal assay, confirmation (AID 652142); conditions: MgcRacGAP/Rac1F28L GTP hydrolysis, Biomol green phosphate; stronger effect = higher value
Sequence (Q9H0H5 whole entry, looked up): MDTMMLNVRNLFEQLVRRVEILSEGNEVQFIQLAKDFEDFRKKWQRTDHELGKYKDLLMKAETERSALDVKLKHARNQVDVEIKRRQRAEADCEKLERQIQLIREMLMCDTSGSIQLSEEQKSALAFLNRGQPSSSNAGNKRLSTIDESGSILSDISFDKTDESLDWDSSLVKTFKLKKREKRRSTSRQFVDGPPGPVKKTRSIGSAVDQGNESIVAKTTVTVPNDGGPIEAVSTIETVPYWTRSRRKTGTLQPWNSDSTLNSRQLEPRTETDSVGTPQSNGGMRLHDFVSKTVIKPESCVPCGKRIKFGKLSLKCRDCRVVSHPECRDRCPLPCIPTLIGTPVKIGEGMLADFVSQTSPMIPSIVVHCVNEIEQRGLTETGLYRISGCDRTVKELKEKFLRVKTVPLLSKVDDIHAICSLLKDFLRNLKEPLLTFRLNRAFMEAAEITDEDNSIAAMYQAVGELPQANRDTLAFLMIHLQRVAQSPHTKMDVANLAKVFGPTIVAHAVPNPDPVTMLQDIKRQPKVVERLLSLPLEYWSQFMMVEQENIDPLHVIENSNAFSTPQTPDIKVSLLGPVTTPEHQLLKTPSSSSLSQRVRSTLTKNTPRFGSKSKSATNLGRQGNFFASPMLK

Compound | inhibition
Cc1nn2cc(-c3ccc(N)cc3)nc2s1 | 22.3%
Oc1ccc(/C=N/Nc2ccnc3cc(Cl)ccc23)cc1O | 4.55%
Oc1ccc(/C=N\Nc2cc(N3CCOCC3)nc(N3CCOCC3)n2)c(O)c1 | 21.8%
Nc1ccc(N2CCCC2)c(S(=O)(=O)Nc2cccc(C(F)(F)F)c2)c1 | 29.9%
Cc1ccc(-c2cc(C(=O)N3CCN(c4ccc(O)cc4)CC3)c3ccccc3n2)cc1 | 23.8%
O=C(/C=C/Nc1ccc(Nc2ccccc2)cc1)c1cccs1 | 19.5%
C/C(=N\NC(=O)c1cccc(N/N=C(\C)c2cc(O)ccc2O)c1)c1cc(O)ccc1O | 28.1%
Cc1ccc(CN2CCN(Cc3ccccc3C(F)(F)F)CC2)cc1 | 17.2%
CCOC(=O)C1=C(COC(=O)/C=C/c2ccc(O)c(OC)c2)NC(=O)NC1C (stereo not given) | 11.2%
COc1cc(/C=C/C(=O)OCC(=O)N2CC3(C)CC2CC(C)(C)C3)ccc1O (stereo not given) | 33.5%
COc1ccc(S(=O)(=O)/N=C2\C=C(Nc3ccc(O)cc3)C(=O)c3ccccc32)cc1 | 13.5%
CCn1c(=S)[nH]c2sc3c(c2c1=O)CCCC3 | 10.8%
CCc1ccc(O)c(N=Cc2cccc(C)c2O)c1 | 23.4%
N=C(N)c1ccc(N=Nc2c(O)ccc3c2[nH]c2ccccc23)cc1 | 62.4%
CCc1ccc(O)c(N=Cc2ccccc2O)c1 | 33.5%
CN(C)c1ccc(C=c2c3cc(O)ccc3n3c2cc(-c2ccccc2)[n+]3C)cc1 | 83.7%
Oc1ccc(/C=N/Nc2cc(N3CCOCC3)nc(N3CCOCC3)n2)cc1 | 25.9%
Oc1ccc(/C=N/Nc2ccc(C(F)(F)F)cn2)c(O)c1 | 19.4%
O=S(=O)(O)c1cc(O)c(N=Nc2ccc(O)cc2O)c2ccccc12 | 24.4%
Oc1ccc(-c2[nH]ncc2-c2ccc(Cl)cc2)c(O)c1 | 26.7%
CN(C)c1ccc2c(c1)C(=NO)c1ccccc1-2 | 19.4%
O=C(NCc1ccco1)c1sc(=S)n2c1[nH]c(=O)c1ccccc12 | 31.8%
CCN(CC)c1ccc(Nc2nc(Cl)ncc2Br)cc1 | 33.2%
CCOc1cc(/C=N/NC(=O)CN2CCCCC2)ccc1O | 30.3%

Compound | inhibition
CN(c1ccc(O)cc1)c1nc(-c2ccccc2)cs1 | 23.3%
COc1cc(/C=N/Nc2nc3ccccc3[nH]2)ccc1O | 12.2%
CCN(c1ccccc1)S(=O)(=O)c1ccc(N2CCN(c3ccc(O)cc3)CC2)nc1 | 27.7%
CCOc1cc(/C=N/NC(=O)CCCC(=O)NC2CCCCC2)ccc1O | 20.5%
Cc1cc(-c2ccccc2)nc(N/N=C/c2ccc(O)cc2O)n1 | 20.5%
Cc1c(C(=O)N/N=C/c2ccc(O)c(Br)c2)sc(N)c1C#N | 31.3%
Nc1ccc2nc(C3CCCCC3)[nH]c2c1 | 28.4%
COc1cc(/C=N/NC(=S)NC2CC3CCC2C3)ccc1O (stereo not given) | -0.0456%
COc1cc2c(cc1NC(=O)C(Cl)Cl)-c1ccc(NC(=O)C(Cl)Cl)cc1C2 | 13.1%
CSc1nc(/C=C2\C=Nc3ccccc32)c(O)n1C | 7.92%
Cn1c(-c2ccc(Cl)cc2)cnc1NCc1cc2c(cc1[N+](=O)[O-])OCO2 | 22.1%
C=CCn1c(SCC(=O)c2ccc(O)c(O)c2)nnc1-c1cccc(Cl)c1 | 29.9%
CN(Cc1ccccc1)Cc1c(O)ccc2ccccc12 | 23.9%
COc1cc(/C=N/NC(=O)CN(Cc2ccccc2)S(=O)(=O)c2ccc3c(c2)OCCO3)ccc1O | -2.68%
COc1cccc(CNc2ccc3[nH]c(=O)[nH]c3c2)c1OCc1ccccc1Cl | -0.282%
Cc1ccccc1C(OCC(O)CN1CCN(CCO)CC1)c1ccccc1 (stereo not given) | 29.2%
CCN1CCN(CCOc2ccc(Br)cc2C)CC1 | 23.2%
COc1cc(/C=N/NC(=O)NC23CC4CC(CC(C4)C2)C3)ccc1O | 35.9%
O=c1c2ccccc2sn1-c1ccc(Cl)cc1 | 75%
CC[n+]1ccc(/C=C/c2ccc(N(C)C)cc2)c2ccccc21 | 31.5%
COc1cc(/C=N/NC(=O)c2nnn(-c3nonc3N)c2C(C)C)ccc1O | 15.1%
CN1CCN(/N=C/c2nc(-c3ccccc3)n3ccccc23)CC1 | 30.1%
CC(=O)N1CCN(c2ccc(Nc3ncnc4c3oc3ccccc34)cc2)CC1 | 8.13%
CCOc1cc(/C=N/NC(=O)c2ccccc2-n2cccc2)ccc1O | 30.4%

Compound | inhibition
CN(C)c1ccc(N=C/C=C2\N(C)c3ccccc3C2(C)C)cc1 | 22.7%
COc1cc(/C=N/NC(=O)c2ccc(-n3cccc3)cc2)ccc1O | 12.4%
COc1cc(/C=N/NC(=O)C2(O)c3ccccc3-c3ccccc32)ccc1O | 25.6%
COc1ccc(Oc2cn[nH]c2-c2ccc(O)cc2O)cc1 | 17.2%
Cc1cc(-c2ccccc2)nc(N/N=C/c2ccc(N(C)C)cc2)n1 | 23.8%
COc1cc(-c2nc3ccc(C)cn3c2Nc2ccc3c(c2)OCCO3)ccc1O | 21.3%
CCOC(=O)c1cc(NCc2cccs2)ccc1N1CCOCC1 | 30.4%
O=C(N/N=C/c1ccc(O)cc1)Nc1cccc2nsnc12 | 33.1%
CC(=O)Nc1ccc(Oc2nc(-c3ccccn3)nc3ccccc23)cc1 | 26%
CCCS(=O)(=O)N1CCN(CC2CC3C=CC2C3)CC1 (stereo not given) | 10.6%
O=c1c2ccccc2sn1-c1ccc(Cl)cc1Cl | 79.5%
O=[N+]([O-])c1cccc(/C=N/n2c(-c3cccnc3)n[nH]c2=S)c1 | 32.9%
C=CCn1c(N/N=C/c2ccc(O)cc2)nc2ccccc2c1=O | 18.4%
COc1cc(CCNC2=CC(=O)c3ncccc3C2=O)ccc1O | 23.7%
C/C(=N\Nc1ccc(S(=O)(=O)N2CCCCC2)cn1)c1ccc(O)cc1 | 27.3%
COc1ccccc1N=NNc1ccccc1OC | 28.7%
CC(C)(C)N1C(=O)c2ccc(C(=O)Nc3ccc(O)cc3)cc2C1=O | 24.3%
Cn1c(-c2ccc3c(c2)OCO3)cnc1NCc1ccccc1Cl | 27.7%
COc1cccc(Nc2nc(-c3ccc(O)cc3)cs2)c1 | 31.8%
C=CCn1c(=O)/c(=C/c2ccc(O)cc2)s/c1=C(/C#N)c1nnc2n1CCCCC2 | 18.2%
COc1ccc(CNc2ncc(-c3ccc(F)cc3)n2C)c2ccccc12 | 17.2%
CCOC(=O)/C(C#N)=C\c1c(OCC)n(CC)c2ccccc12 | 19.7%
Cc1cccc(C)c1OCCCCN1CCNCC1 | 32%
CC1(C)OC(=O)C(=NNc2ccc(O)cc2)C(=O)O1 | 20.7%

Compound | inhibition
CCN(CC)S(=O)(=O)c1cccc(NC(=O)CNC2CCCCCC2)c1 | 31%
C#CCOCCOCCOCCNc1nc(N2CCN(C(=O)[C@H](CCCCN)n3cc([C@@H](N)CC(C)C)nn3)CC2)nc(N2CCN(C(=O)[C@H](CCCCN)n3cc([C@@H](N)CC(C)C)nn3)CC2)n1 | 39.7%
COc1cc(/C=C2\SC(=Nc3c(C)n(C)n(-c4ccccc4)c3=O)NC2=O)ccc1O | 22.8%
Nc1ccc2nc(-c3ccccc3)[nH]c2c1 | 26.8%
Oc1ccc(Cl)cc1C=Nc1ccc2c3c(cccc13)CC2 | 29.6%
Nc1ccc(-c2nc3ccc(N)cc3s2)cc1 | 22.9%
COc1cc2[nH]c(=S)nc(NCCc3ccc(S(N)(=O)=O)cc3)c2cc1OC | 17.7%
Cc1c(O)ccc(/C(Cc2ccc3ccccc3n2)=N\O)c1O | 25.3%
Oc1ccc(/C=N/Nc2cc(N3CCOCC3)nc(N3CCOCC3)n2)cc1O | 7.37%
Cc1ccccc1-c1ccc(Nc2ccc(N3CCOCC3)cc2)nn1 | 33.6%
CC1=NN(c2ccccc2)C(=O)/C1=C/C=C/C=C/N(C)C | 21.7%
Cc1ccc(C2C=NN(c3ccccc3)C2=O)cc1 (stereo not given) | -3.99%
S=c1[nH]c2ccccc2n2c(=S)[nH]nc12 | 23.8%
O=C1CCCC/C1=C\Nc1ccc(O)cc1 | 30.3%
O=C(Nc1ccccc1C(=O)N/N=C/c1ccc(O)cc1)c1ccccc1 | 25.8%
Cc1ccc(Nc2n[nH]c(=S)s2)cc1 | 23.2%
C#CCOCCOCCOCCNc1nc(N2CCN(C(=O)[C@H](CCCCN)n3cc([C@@H](N)C(C)CC)nn3)CC2)nc(N2CCN(C(=O)[C@H](Cc3cc4ccccc4[nH]3)n3cc([C@@H](N)C(C)CC)nn3)CC2)n1 (stereo not given in full) | 54.2%
Fc1ccc(CNc2ccc(N3CCN(Cc4ccccc4)CC3)cc2)cc1 | 7.97%
Cc1cc(SCC(=O)c2ccc(O)c(O)c2)nc2ccccc12 | 5.6%
COc1ccc(NC(=O)n2ncc3cc(Cl)ccc32)cc1OC | 23.6%
COc1ccc(C(CNC(=O)c2cc3ccccc3cc2O)N2CCOCC2)cc1 (stereo not given) | 18%
CC1CCCCN1Cc1c(O)ccc2c(=O)c(-c3nc4ccccc4s3)c(N)oc12 (stereo not given) | 30.4%
CCN(CC)CCCC(C)NC(=O)c1c(NC(=O)c2ccccc2)sc2c1CCCC2 (stereo not given) | 24.9%
